Assay [1] can be described thus: HepG2 liver cancer cell viability effects, profiling panel, resazurin fluorescence, 24 h, PK04 Diversity Set (AID 1172). Note: test concentration not given here. The following applies: higher = more signal.
The nature of assay [2]: basal S. cerevisiae growth modulation, no modifier, primary screen, OD600, strain BY4716, 24 h, basal condition (AID 1173). The following applies: OD600, 24 h, higher = more signal, called active from +8 up or from −8 down.
The nature of assay [3]: MM1S myeloma cell viability, profiling panel, resazurin fluorescence, basal, 24 h, PK04 Diversity Set (AID 1174).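 Note: MM1S multiple myeloma cell line; test concentration not given here.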 As to conditions: higher = more signal, called active from +8 up or from −8 down.
The target of assay [4] is Dihydroorotate dehydrogenase (quinone), mitochondrial (Plasmodium falciparum (isolate 3D7)) (UniProt Q08210). Briefly: PfDHODH enzyme inhibitors, primary screen, biochemical, C-terminal His tag, absorbance 600 nm (AID 1175).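 Note: recombinant parasite enzyme with a five histidine tag at its C terminus; test concentration not given here.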 The following applies: DCIP absorbance 600 nm, higher = more signal, called active from +8 up or from −8 down.
Sequence of Dihydroorotate dehydrogenase (quinone), mitochondrial (Plasmodium falciparum (isolate 3D7)) (Q08210 whole entry, looked up): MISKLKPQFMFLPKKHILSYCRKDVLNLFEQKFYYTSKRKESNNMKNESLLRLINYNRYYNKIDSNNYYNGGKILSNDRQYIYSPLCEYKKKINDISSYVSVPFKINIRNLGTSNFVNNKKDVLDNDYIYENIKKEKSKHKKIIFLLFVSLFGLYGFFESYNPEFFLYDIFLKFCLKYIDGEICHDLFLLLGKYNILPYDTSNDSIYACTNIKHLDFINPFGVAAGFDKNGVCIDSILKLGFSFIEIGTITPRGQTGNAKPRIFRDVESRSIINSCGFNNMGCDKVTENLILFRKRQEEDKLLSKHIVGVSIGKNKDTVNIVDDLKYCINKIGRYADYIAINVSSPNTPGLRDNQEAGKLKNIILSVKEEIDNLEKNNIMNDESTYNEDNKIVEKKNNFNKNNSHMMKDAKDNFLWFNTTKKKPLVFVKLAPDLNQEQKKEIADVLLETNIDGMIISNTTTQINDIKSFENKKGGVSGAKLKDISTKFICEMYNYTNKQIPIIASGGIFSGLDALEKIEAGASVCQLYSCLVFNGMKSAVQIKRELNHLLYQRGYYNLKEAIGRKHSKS
Assay [5] is described as follows: P. aeruginosa biofilm formation inhibitors, primary screen, strain PAO1, LB-PBS medium, absorbance 600 nm (AID 1176). Note: test concentration not given here. As to conditions: P. aeruginosa PAO1 growth/biofilm, A600, 12 h; higher = more signal.
The nature of assay [6]: S. cerevisiae RM11-1a growth modifiers, primary screen, strain RM11-1a, OD600, basal, 24 h (AID 1177).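 Note: cultures grown under basal conditions with no added stressor; test concentration not given here.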 As to conditions: OD600, 24 h, higher = more signal, called active from +8 up or from −8 down.
The nature of assay [7]: E. coli acrAB mutant growth effects, primary screen, E. coli filamentation inducers, strain DRC39, OD650, 24 h (AID 1178).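 Note: growth measured as culture turbidity by optical density at 650 nm; test concentration not given here.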 The following applies: higher = more signal, called active from +8 up or from −8 down.
A short description of assay [8]: E. coli acrAB mutant growth effects, primary screen, E. coli filamentation inducers, strain DRC39, OD650, 48 h (AID 1179).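 Note: screen aims at cell division blockers that make cells filament.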 The following applies: E. coli DRC39 delta-acrAB growth, higher = more signal, called active from +8 up or from −8 down.
Assay [9] can be described thus: RPMI8226 myeloma cell viability, profiling panel, resazurin fluorescence, basal, 24 h, PK04 Diversity Set (AID 1180).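 Note: RPMI8826 multiple myeloma cell line at 5000 cells per well; test concentration not given here.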 As to conditions: higher = more signal.
Assay [10] concerns the target E3 ubiquitin-protein ligase XIAP (Homo sapiens) (UniProt P98170). The assay can be described thus: XIAP binders, primary screen, biophysical, small-molecule microarray, fluorescence 635 nm (AID 1181).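 Note: score merges 667 nm emission and signal to noise over triplicate slides.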 The following applies: small-molecule microarray binding, higher = more signal.

Calls of active or inactive are those of the source. Unless noted, the rule behind the calls is not given here.

Sequence of E3 ubiquitin-protein ligase XIAP (Homo sapiens) (P98170 whole entry, looked up): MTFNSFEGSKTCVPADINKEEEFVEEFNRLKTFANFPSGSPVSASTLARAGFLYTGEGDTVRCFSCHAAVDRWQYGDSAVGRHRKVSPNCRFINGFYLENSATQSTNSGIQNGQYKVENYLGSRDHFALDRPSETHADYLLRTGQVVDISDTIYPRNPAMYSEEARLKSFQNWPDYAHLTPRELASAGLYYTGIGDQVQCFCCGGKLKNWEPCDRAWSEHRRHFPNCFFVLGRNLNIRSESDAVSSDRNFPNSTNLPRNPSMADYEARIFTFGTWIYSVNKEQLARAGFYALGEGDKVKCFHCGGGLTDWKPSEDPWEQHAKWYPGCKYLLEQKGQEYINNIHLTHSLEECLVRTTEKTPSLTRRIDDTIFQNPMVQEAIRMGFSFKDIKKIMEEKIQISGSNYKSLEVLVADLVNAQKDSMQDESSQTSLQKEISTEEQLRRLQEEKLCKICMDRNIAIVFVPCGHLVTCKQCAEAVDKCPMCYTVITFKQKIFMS

For the compound `CC(C)[C@@H](OCc1ccccc1)[C@H](C)C=NO[C@H](C)c1cn([C@H](CO)Cc2ccccc2)nn1`, the z-score in assay [1] was -1.01; in [2] it was -3.51 (inactive); in [3], -2.02 (inactive); in assay [5], -0.324 (inactive); in assay [6], -2.3 (inactive); in assay [7] it was -0.0325 (inactive). In addition, the values for the z-score in assay [8] and in assay [9] were -0.0205 (inactive) and -1.67, respectively. The results for the composite z-score in [4] and in assay [10] were -0.926 (inactive) and -0.0287, respectively.
For `COC(=O)[C@@H]1CCCN1C(=O)[C@@H](C)CO`, the z-score in assay [1] is -0.337; in assay [2], -1.06 (inactive); in assay [3], -0.379 (inactive); in assay [5], 0.0372 (inactive); in [6] it was -0.213 (inactive); in assay [7], -1.47 (inactive). For the same compound, the z-score is -2.18 (inactive) in assay [8] and -0.376 in [9]. The composite z-score was -2.93 (inactive) in assay [4] and -0.0415 in [10].
For the compound `COC(=O)[C@@]1(Cc2ccc(F)cc2)[C@@H]2C(=CC(=O)[C@H]2CC(=O)C(=O)N(C)C)CN1C(=O)c1ccccc1`, the z-score in assay [1] is -1.46; in [2], 1.69 (inactive); in assay [3], -2.73 (inactive); in assay [5], 0.784 (inactive); in assay [6], 1.38 (inactive); in assay [7], -0.0125 (inactive). Further, the z-score in [8] was 0.0104 (inactive); in [9], -2.94. Besides, the figures for the composite z-score in assay [4] and in assay [10] were 0.354 (inactive) and -0.174, respectively.
Turning to `CO[C@@H]1COC(=O)CCC[C@@H](C)[C@H](OC)COC(=O)[C@H](Cc2ccccc2)NC(=O)CC=C[C@H]1C`, the z-score in assay [1] was 0.229; in [2] it was -0.987 (inactive); in [3] it was -0.15 (inactive); in [5], -0.291 (inactive); in assay [6], 0.926 (inactive); in assay [7], 0.024 (inactive). Further, the z-score was 0.407 (inactive) in [8] and 1.05 in assay [9]. Further, the figures for the composite z-score in assay [4] and in assay [10] were 0.615 (inactive) and 0.0155, respectively.
In the case of `CCN(CC)c1ccc(N2CC=CC34O[C@@H]5/C=C\CCC(C)OC(=O)C5[C@H]3C(=O)N(CCCO)[C@@H]4C2=O)cc1` (stereo not given in full), the z-score in assay [1] was -0.649; in assay [2], 1.09 (inactive); in assay [3], 0.267 (inactive); in [5], -0.745 (inactive); in [6], 1.21 (inactive); in [7], 0.692 (inactive). Besides, the z-score is 0.562 (inactive) in [8] and 0.47 in assay [9]. Besides, the results for the composite z-score in assay [4] and in assay [10] were 0.424 (inactive) and -0.0243, respectively.
Turning to `COc1ccc([Si](C)(C)[C@H]2[C@H](CC(=O)N3CCC[C@H]3CO)O[C@@]3(C(=O)N(Cc4cccc(N5C(=O)COc6ccccc65)c4)c4ccccc43)[C@@H]2C)cc1`, the z-score was -0.58 in assay [1]; -1.16 (inactive) in [2]; -0.986 (inactive) in assay [3]; 1.85 (inactive) in assay [5]; -1.74 (inactive) in assay [6]; 1.21 (inactive) in assay [7]. Moreover, the z-score in [8] was 1.32 (inactive); in [9] it was -0.524. The composite z-score was -3.33 (inactive) in assay [4] and -0.0795 in assay [10].
Regarding `CCOC(=O)[C@H](CC(C)C)NC(=O)CCC1CC(OC(=O)NCc2cccc3ccccc23)CC2(CCCC(COC(=O)NCCc3ccccc3OC)O2)O1` (stereo not given in full), the z-score in assay [1] was 0.563; in assay [2], -0.581 (inactive); in assay [3], 0.072 (inactive); in [5], 0.684 (inactive); in [6], -0.0922 (inactive); in [7], -0.436 (inactive). The z-score in assay [8] was -0.141 (inactive); in assay [9], -0.31. Moreover, the composite z-score is -0.987 (inactive) in [4] and -0.134 in [10].
`CC(CCN1CCc2nc(-c3ccccc3)c(-c3ccccc3)cc2C1)=NO[C@H](C)c1cn([C@@H]2COC[C@H]2O)nn1`: the z-score in [1] was -0.233; in [2], -0.799 (inactive); in [3] it was -0.869 (inactive); in [5], 0.408 (inactive); in [6], -0.462 (inactive); in assay [7], 0.532 (inactive). For the same compound, the z-score in assay [8] was 0.705 (inactive); in assay [9], -0.639. In addition, the values for the composite z-score in assay [4] and in assay [10] were -0.0119 (inactive) and 0.063, respectively.
Regarding `O=C1c2ccccc2[C@@]2(Cc3ccccc3N(C3CC3)C2=O)[C@H](c2ccc(CO)cc2)N1Cc1ccccc1C(F)(F)F`, the z-score in assay [1] was -0.506; in assay [2], 0.194 (inactive); in assay [3], 0.187 (inactive); in assay [5] it was 0.242 (inactive); in [6] it was -0.887 (inactive); in assay [7] it was -0.201 (inactive). Besides, the z-score in assay [8] was -0.136 (inactive); in assay [9] it was -0.398. The composite z-score in [4] is -9.3 (active); in assay [10] it was 0.0428.
`CCCCc1nc2c(c3c1C[C@H](C)OC3)CN(CCC(C)C)CC2`: the z-score in assay [1] was -0.165; in [2] it was -2.07 (inactive); in [3], 0.431 (inactive); in assay [5], 0.332 (inactive); in [6] it was -0.674 (inactive); in assay [7], 0.56 (inactive). The z-score in [8] is -0.104 (inactive); in [9], 1.2. Besides, the composite z-score is -0.847 (inactive) in assay [4] and 0.0133 in assay [10].
As for `O=C1[C@H]2[C@H]3[C@H](O)[C@H](O)CC(=NOC[C@@H](O)COCc4ccco4)[C@H]3CC[C@H]2C(=O)N1C1CCCCC1`, the z-score in [1] is 0.0194; in assay [2], -0.563 (inactive); in assay [3], -0.304 (inactive); in assay [5], 0.188 (inactive); in assay [6] it was -0.479 (inactive); in assay [7], 0.426 (inactive). In addition, the z-score in assay [8] is -0.0377 (inactive); in [9] it was -0.263. The figures for the composite z-score in [4] and in assay [10] were -2.13 (inactive) and 0.116, respectively.
`Cc1ccc(C2CC=C(C(=O)O)CN2S(=O)(=O)c2ccc(C)cc2)cc1` (stereo not given): the z-score in assay [1] is -0.719; in [2] it was -0.0489 (inactive); in assay [3], -0.955 (inactive); in [5], 0.396 (inactive); in [6], 0.603 (inactive); in assay [7], -0.799 (inactive). The z-score in assay [8] is -1.52 (inactive); in [9], -1.54. Also, the values for the composite z-score in assay [4] and in assay [10] were 1.23 (inactive) and -0.102, respectively.
For the compound `COC(=O)C1=C(C)N(Cc2ccccc2)[C@]23O[C@](C(=O)OC)(C(=O)N2[C@@H]1c1ccccc1)[C@H]1CCOC(=O)[C@H]13`, the z-score in assay [1] is 0.338; in [2], 0.424 (inactive); in assay [3], 0.444 (inactive); in assay [5], -0.765 (inactive); in assay [6] it was 1.55 (inactive); in [7], 0.0676 (inactive). Also, the figures for the z-score in assay [8] and in [9] were -0.164 (inactive) and 0.732, respectively. In addition, the composite z-score in [4] is 1.01 (inactive); in [10], 0.0896.

The record behind these values is PubChem BioAssay.
